The results in this text go back to PubChem BioAssay AID488890 (Southern Research Specialized Biocontainment Screening …, 2010).

The whole screen tested about 320,000 compounds, of which about 1,300 (0.41%) were called active. Another 3% or so got no clear call; they are omitted. No rule for the calls is given here. Only a sample is shown. Potency and affinity values are given separately.

The nature of this assay: growth inhibition of non-replicating M. tuberculosis (AID 488890).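 Also: plate controls were DMSO cells for no effect and high antibiotic wells for full effect.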 As to conditions: Mycobacterium tuberculosis non-replicating, at 25 µM, stronger effect = higher value.
The term inhibition denotes the drop in the measured response relative to a control, in per cent. Turning to `CC1CCCCN1CCn1c(=S)[nH]c2cc3c(cc2c1=O)OCO3` (stereo not drawn), the inhibition was 9.55%.
The figure for `Cc1c(/C=C2\NC(=O)NC2=O)c2ccccc2n1C` is 16.4%.
The figure for `O=c1cc(O)n(Cc2ccc(F)cc2)c(=O)[nH]1` is -1.55%.
As to `CCOCCCNC(=O)C1CCC(CNS(=O)(=O)c2cccc3nsnc23)CC1` (stereo not drawn), the inhibition was -10.5%.
To `COc1cccc2cc(C(=O)c3ccccc3)oc12` belongs 77.7%; to `COc1ccc(C(=O)c2cc3cccc(OC)c3o2)cc1`, 70.7%; to `O=C(COc1ccccc1Cl)N1CCN(C(=O)c2ccco2)CC1`, 6.78%.
With `CCOCCOC(=O)c1[nH]c2c(c1C)C(=O)CC(c1cccs1)C2` (stereo not drawn), the inhibition is 5.49%.
To `Cc1[nH]c2ccc(Br)cc2c(=O)c1CN1CCCCC1` belongs 6.69%; to `COC(=O)C(/C=N/OCc1ccc([N+](=O)[O-])cc1)NC(=O)c1ccccc1` (stereo not drawn), 1.7%; to `CO/N=C/CC(=O)Nc1ccc(F)cc1F`, -1.66%.
To `O=C(CCNC(=O)c1ccc([N+](=O)[O-])cc1)Nc1ccc(F)cc1F` belongs 69.1%; to `O=C(C/C=N\OCc1ccc(Cl)cc1Cl)Nc1ccccc1`, 55.5%; to `O=C(Cc1ccc([N+](=O)[O-])cc1)Nc1ccc(Cl)cc1`, 12.6%.
As for `O=C(O)CC(Cc1ccc(Cl)cc1)C(=O)Nc1ccc([N+](=O)[O-])cc1` (stereo not drawn), the inhibition is 7.55%.
The figure for `O=C(NCCCCc1ccccc1)C1CC(c2cccc(F)c2)=NO1` (stereo not drawn) is 9.38%; for `Nn1c(-c2ccccc2)nc2ccccc2c1=O` it is -12.5%; for `O=C(O)c1cnc(-c2ccccc2)nc1Sc1cccc(Cl)c1` it is 53.3%.
To `CCC(CC)NC(=O)COC(=O)c1cc(SC)ccc1Cl` belongs 28.5%; to `CCOc1ccccc1N1CCN(CC(O)COC2CCCc3ccccc32)CC1` (stereo not drawn), 59.7%; to `CN(C)C(=O)CSc1nnc([C@H](Cc2c[nH]c3ccccc23)NC(=O)OC(C)(C)C)o1`, -0.86%.
The figure for `CC(CCc1ccc(O)cc1)NC1c2ccccc2-c2ccccc21` (stereo not drawn) is 43.3%; for `CC(C)=N/N=C1\NC(=O)C(C)S1` (stereo not drawn) it is 54%; for `O=C(CNC(=O)N1CC(=O)Nc2ccccc21)Nc1ccccc1F` it is -10.2%.
Turning to `N=C1S/C(=C\c2ccco2)C(=O)N1c1ccc2c(c1)OCO2`, the inhibition worked out at 0.43%.
The figure for `COc1ccc(/C=C2\SC(=N)N(c3nccs3)C2=O)cc1OC` is -5.11%; for `CN(C1CCCCC1)S(=O)(=O)c1cccc(C(=O)Nc2ccccn2)c1` it is 25.5%; for `CCOP(=O)(Cc1cc(C(=O)CC)c(C)o1)OCC` it is -21.9%.
The figure for `O=c1ccnc(Sc2ncccc2[N+](=O)[O-])[nH]1` is 37.6%; for `CC(C)(C)c1csc(Sc2ncccc2[N+](=O)[O-])n1` it is 19.4%.
On to `Cc1ccc(Sc2ncccc2[N+](=O)[O-])cc1`, for which the inhibition came out at 23.3%.
The figure for `O=[N+]([O-])c1cccnc1Sc1ccc(F)cc1` is 18.3%; for `CCn1c(=O)n(-c2ccc(Cl)cc2)c(=O)c2c3c(sc21)COC(C)(C)C3` it is 5.56%; for `O=C(COC(=O)Cc1ccsc1)Nc1ccc(Cl)cc1F` it is 70.1%.
Turning to `CC(C)(C)OC(=O)CNC(=O)c1[nH]cnc1C(=O)NC1CCNCC1`, the inhibition was -8.53%.
The figure for `Cc1ccc(OCCCC(=O)NCc2ccco2)cc1` is 53.7%; for `COc1ccc(OCCCC(=O)NCc2ccco2)cc1` it is 56.7%.
The figure for `CC1CCN(C(=O)c2cc3c(=O)n4ccccc4nc3s2)CC1` is -10.7%.
To `CCCCN(C)Cc1c(C)[nH]c2ccc(C)cc2c1=O` belongs 3.45%.
On to `CC(CCc1ccccc1)NC(=O)c1ccc(F)cc1` (stereo not drawn), for which the inhibition amounted to 65.9%.
In the case of `CN(C)CCCN(C(=O)c1ccc(S(=O)(=O)N2CCCCC2)cc1)c1nc2cc3c(cc2s1)OCO3`, the inhibition stood at 20.6%.
To `CSCCOC(=O)COc1ccc(/C=N/NC(=O)c2nn(C)cc2Cl)cc1` belongs 75.7%; to `CC(C)c1ccc(/C=N/NC(=O)c2c(Cl)cnn2C)cc1`, -10.4%.
The figure for `COc1cc(CN2CCN(Cc3ccc(SC)cc3)CC2)cc(OC)c1O` is -26.9%; for `N/C(=N\N=C\c1cccs1)SC1CC(=O)N(c2cccc([N+](=O)[O-])c2)C1=O` (stereo not drawn) it is -1.1%.
To `COc1ccc(N(CN2C(=O)c3ccccc3C2=O)C(=O)C(C)C)cc1` belongs 2.08%; to `O=C(Nc1ncc(Cc2ccccc2)s1)C1COc2ccccc2O1` (stereo not drawn), 64%.
On to `CC(=O)Nc1ncc(Cc2cccc(Cl)c2)s1`, for which the inhibition stood at 36.5%.
The figure for `O=C(Nc1ncc(Cc2ccccc2Cl)s1)c1ccc([N+](=O)[O-])cc1` is -27.1%; for `Cc1ccc(C(=O)Nc2ncc(Cc3ccccc3)s2)o1` it is 32.2%; for `Cc1ccc(Cc2cnc(NC(=O)c3ccco3)s2)cc1` it is 79%.
The figure for `Cc1ccc(C(=O)Nc2ncc(Cc3ccc(F)cc3)s2)o1` is 13.4%; for `CC(C)C(=O)Nc1ncc(Cc2ccccc2Cl)s1` it is 4.24%; for `CC(C)C(=O)Nc1ncc(Cc2ccc(Cl)cc2)s1` it is 32.4%.
The figure for `O=C(CSc1oc(-c2ccc(F)cc2)nc1S(=O)(=O)c1ccccc1)NCC1CCCO1` (stereo not drawn) is -4.84%.
Regarding `CCc1cc(CNC(=O)c2ccc(OC3CCN(CCc4ccccc4)CC3)cc2)on1`, the inhibition is 4.71%.
`CN(CC(=O)Nc1cccc(F)c1)C(=O)c1ccccc1Cc1ccccc1`: the inhibition is -4.13%.
To `O=C(NCc1ccco1)c1cccc(S(=O)(=O)N2CCCCC2)c1` belongs 16.4%; to `CCN1CCN(C(=O)/C(=C/c2ccco2)NC(=O)c2ccccc2)CC1`, -2.48%.
With `O=C(CCC(=O)N1CCOc2ccccc21)N1CCCCC1`, the inhibition was -34.4%.
To `CN(C)CCCN(C(=O)c1ccc(N2C(=O)CCC2=O)cc1)c1nc2c(F)cccc2s1` belongs -7.06%.
To `CCN1CCCC1CNC(=O)C(=O)NC(C)c1ccccc1` (stereo not drawn) belongs 5.13%; to `COCc1cc(=O)[nH]c(SCC(=O)c2ccccc2)n1`, -7.52%.
For the molecule `O=C(O)c1cccc(-n2sc3ccccc3c2=O)c1`, the inhibition was -0.63%.
As for `O=c1c2ccccc2sn1-c1ccc(F)cc1`, the inhibition is -1.44%.
To `CC1(C)CC(=O)C2=C(C1)OC1=C(C(=O)CC(C)(C)C1)C2c1ccccc1` belongs -3.44%.
To `Cc1ccc(NC(=O)CN2CCCCCC2)cc1Br` belongs 5.31%; to `CN(CC(=O)Nc1ccc(S(N)(=O)=O)cc1)C1CCCCC1`, -0.54%; to `COc1ccc(NC(=O)CN(C)C2CCCCC2)cc1Cl`, 33.9%.
The figure for `Cc1ccc(NC(=O)CN(C)C2CCCCC2)cc1Cl` is 72.6%; for `CCC(=O)Nc1ccc2oc(-c3cccc(C)c3)nc2c1` it is -26.3%.
Regarding `COCC(=O)Nc1ccccc1C(=O)Nc1ccc(OC)cc1`, the inhibition is -1.58%.
The figure for `COc1ccc(CCN(C)C2CCCN(S(C)(=O)=O)C2)cc1OC` (stereo not drawn) is -23.7%.
The figure for `O=C(CN1CCN(c2ccccc2F)CC1)c1c[nH]c2ccccc12` is 4%; for `COc1ccc(-n2nc(C(=O)NCC(=O)N3CCN(c4ccc(F)cc4)CC3)c3ccccc3c2=O)c(OC)c1` it is 3.71%.
To `N#Cc1ccc(C(=O)CN2CCN(c3ccccc3)CC2)cc1` belongs 3.58%; to `COc1ccc(N2CCN(C(=O)C3CCN(C(=O)c4ccc([N+](=O)[O-])cc4)CC3)CC2)cc1`, 21.3%.
Take `CS(=O)(=O)N(CC(=O)N1CCN(c2ccc(F)cc2)CC1)c1cccc(Cl)c1`: the inhibition is -4.05%.
On to `O=C(NCc1cccnc1)c1ccc(S(=O)(=O)N2CCCCCC2)cc1`, for which the inhibition was 5.4%.
The figure for `CCOCC(=O)Nc1ccc(Br)c(C)c1` is 78.4%; for `CC(C)c1ccc(NC(=O)COc2ccccc2)cc1` it is 75.1%.
For the molecule `COCC(=O)Nc1ccc(C)c(Cl)c1`, the inhibition stood at 57.3%.
The figure for `COc1cc(NC(=O)COc2ccc(-n3ccnc3)cc2)cc(OC)c1` is 57.6%; for `Cc1ccc(NC(=O)COc2ccccc2C=O)cc1Cl` it is 11.5%; for `Cc1ccc(NC(=O)COc2ccccc2C(=O)Nc2ccccc2)cc1Cl` it is -4.97%.
To `O=C(COc1ccc(-n2ccnc2)cc1)Nc1cccc(F)c1` belongs 62.5%.
Take `Cc1ccc(NC(=O)CCC(=O)NNC(=O)COc2ccccc2)cc1C`: the inhibition was -33.1%.
On to `CC(C)n1ncc(C(N)=O)c1N`, for which the inhibition is -11%.
To `O=C(CO/N=C/c1c(Cl)cccc1Cl)NNC(=O)c1ccc(Cl)cc1` belongs -1.83%; to `CCn1ccnc1CN(C)C(=O)CCc1nnc(CCC2CCCCC2)o1`, 6.59%; to `Cc1cccc(-n2c(-c3ccncc3)n[nH]c2=S)c1C`, 13.2%.
To `Nc1nc(SCCC(F)=C(F)F)n[nH]1` belongs 2.3%; to `Cc1cccc(OCC(=O)Nc2ccc3nc(C)sc3c2)c1`, 75.1%; to `O=C(CC(Nc1ccccc1)C(=O)O)c1ccccc1` (stereo not drawn), 28.9%.
The figure for `O=C(CC(Nc1ccc(Cl)cc1)C(=O)O)c1ccccc1` (stereo not drawn) is 58.9%.
Turning to `Cc1nc2ccc(NC(=O)Cc3cccc(F)c3)cc2s1`, the inhibition is 3.01%.
The figure for `CC(=O)c1ccccc1OCc1ccc(S(=O)(=O)Cc2ccccc2)cc1` is 46%; for `O=C(NCc1ccccc1F)C1CCCN1C(=O)Nc1ccc(F)cc1` (stereo not drawn) it is 5.39%; for `CC1CN(C(=O)COc2ccc3ccccc3c2Br)CC(C)O1` (stereo not drawn) it is 3.67%.
As to `O=C(NCc1cccnc1)C(=O)N/N=C/c1ccccc1[N+](=O)[O-]`, the inhibition is 0.97%.
The figure for `CC(=O)[C@@]1(O)CCC2C3CC=C4C[C@@H](O)CC[C@]4(C)C3CC[C@@]21C` (stereo partly drawn) is -5.65%.
The figure for `Cc1nnc(SCc2nnc(-c3cccs3)o2)n1C` is -12.8%; for `CCSc1nnc(-c2cccs2)o1` it is 58.5%; for `Fc1ccc(CSc2nnc(-c3ccncc3)o2)cc1` it is 73.6%.
To `Cc1nnc(SCc2nnc(-c3cccs3)o2)s1` belongs 72.4%; to `COc1cccc(C(=O)CSc2nnc(-c3cccs3)o2)c1`, 65%; to `c1csc(-c2nnc(COc3ncnc4sccc34)o2)c1`, 10.4%.
For `Clc1ccc(Cc2nnc(-c3ccccc3Br)o2)cc1`, the inhibition stood at 69.1%.
To `Clc1ccc(Cc2noc(-c3cccs3)n2)cc1` belongs 78.5%; to `CCOC(=O)c1cnc(SCc2ccc(C(C)(C)C)cc2)nc1N`, 14.9%; to `CCOC(=O)C(NC(=O)Nc1ncccn1)(Oc1ccccc1)C(F)(F)F` (stereo not drawn), -3.5%.
The figure for `COc1ccc(N2CCOCC2)c(NC(=O)c2ccc(Br)o2)c1` is 10%; for `Cc1cc(C(F)(F)F)n2[nH]c(=O)c(N=Nc3ccccc3)c2n1` it is -0.96%.
For the molecule `Cc1cc(C)n2[nH]c(=O)c(N=Nc3ccc(S(N)(=O)=O)cc3)c2n1`, the inhibition was -1.74%.
As for `Cc1cc(C)n2[nH]c(=O)c(N=Nc3ccccc3)c2n1`, the inhibition is -9.77%.
Regarding `COc1cccc(N=Nc2c(=O)[nH]n3c(C)cc(C)nc23)c1`, the inhibition was found to be 65.1%.
To `Cc1ccc(NC(=O)OCCNC(=O)OC(C)C)cc1` belongs 13.6%; to `C/C(=C/C(=O)O)C(=O)Nc1cccc(C(F)(F)F)c1`, 37.8%.
